Reference: the supplement of paper PMC6555819

System: VDR:RXRa (NR concentration 270 nM, RXRa partner concentration 90 nM)
Assay: PBM binding z-score (relative to random genomic background probes); higher = stronger binding; sequences stand for … in GC…GCGATTGACAGCGTAGAATGAAGG
Protocol: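 Protein-binding microarray (Agilent 4x180K custom design, double-stranded 60-nt probes: 5' GC cap, 34-nt variable region, 24-nt constant primer region; full probe sequence given). Purified or IVT nuclear receptor:RXRα heterodimers (3:1 NR:RXRα, mostly 270:90 nM) or homodimers were incubated for 1 h in PBS with 2% milk and no ligand, then detected with Alexa488 antibodies. Fluorescence from o1-orientation probes (~5 replicates averaged) was converted to z-scores against 500 random hg19 background probes. Variable regions are seed direct-repeat (DR0–DR5) sites, all their single-nucleotide variants and half-site ablations.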

| Sequence | PBM binding z-score |
| --- | --- |
| ATCTCTAGGTAACAAGTACAGTGAAAGAGAGGAC | 0.429 |
| CCTTACGGGTCACTGACAGGTTATTGCATTTGGA | 3.93 |
| CCGACTGGGGCAAAGGTTACCATTCTCAGTACGA | 1.43 |
| CCGACTGGGGCAAAGGTTACCATCCTCAGTACGA | 1.37 |
| AGTATGAGGTTATACGTAGATCAGGGAAGAAAGT | 1.34 |
| CCTATGAGTTGACCATAAGGGCAACCGAAGCTCG | 0.81 |
| CCTAGTGGGTCAAGGTCACACACGCTATAGGTAC | 4.64 |
| GGAACGAGGGCAAAGTTGCTAGCATCTGTCGACG | 1.01 |
| ATACCAAGGTGATCGTGAGATCGTTGATACTAAC | 0.19 |
| AGAATGAGGTTACCAAAGAACAGGGAAACGCTTG | 1.17 |
| TCTGCTTGGTCAGTTGGTCAGCTAACGAGCTGCC | -0.451 |
| CCTACTGGGCCACGAAAGGTTATTGATTCAGTGA | 0.818 |
| CCTACTGGGCCAAATGTCATTGATTCCAATGCTC | 0.0339 |
| TCTAGCAGGCCGGAGGGTCACTCAAGAGGTACGG | 1.03 |
| CCTACTGGGCCATCAGGGCATTGATATCAACGTT | -0.589 |
| CAAACTAGGTCACGAAAGGTCAAAGTAGAATGAC | 6.69 |
| AGAACGAGGGCACGCGGAGTTGATAGCAGAGTAG | 1.95 |
| TCATATAAGTAAAGGTGAAAGTCGAACGATATGA | 0.925 |
| CCTACTGGCCCAAGGTCATTGATCAGTCAAAGCA | 3.26 |
| ACAGACGGGTGAGTGAAGGTAACTCAGCTGGACG | -0.422 |

| Sequence | PBM binding z-score |
| --- | --- |
| TCTTGTAGATCAATGGTTAAGAAAGCCGAAGCCT | 0.403 |
| ATCTCTAGGTAAGACTCAGTTCACTGAAGAACGC | 1.74 |
| GATGCTAGGTCAGGTTGGTCAGCTAACGGGTACG | 0.88 |
| CCTACTTGGCCATCAGGTCATTGATATCAACGTT | 2.12 |
| CCGACTGGGCCAAGGTTACCATAACGCACAGCCA | -0.185 |
| GCGACTGGGGCATCAGCAGGTTACCGTAACTTAA | -0.147 |
| CGTCCAAGGTCGATGCTAGGTCAGTGAAAGCATT | 2.26 |
| CCTACTGGGCCCTCAGGTCATTGATATCAACGTT | 1.43 |
| TCAGATAGGTAAATGCTAGGTGAAAGTCCGATCT | 0.407 |
| CCGACTGGGGCATAAGGTTGCCATAAGCCAGCCC | -0.377 |
| CCTTACTGGTCACTCCAGGTTATAGCATCGGAGT | 0.952 |
| CCTACTGGGCCATTCAGAAGTCATTGATCATATG | -0.356 |
| CAAACTAGGTCAAGAGTTCAAAGTCCGCTTCCCG | 6.21 |
| CCTCCTAGGTCATGGTCAGCTAATCTACAGTATG | 1.93 |
| GCATAAAGGTAATACAAGGTGAAAGTCCGATTGT | 1.05 |
| CCTAGCAGGCCAATCTGGGTCACTCATGGCTTGA | 0.303 |
| TCTTGTAGATCAACAGGAGGTTATGAAAGATCGA | 0.761 |
| ATCTCTAGGTAACAAGTTCAGTGAAAGAGAGGAC | 2.13 |
| GCTAGTTGGTCAGTAAACGGTCACACACCGGTCG | -0.0437 |
| CCTACTGGGCCAAAAAGGGCATTGATGCCGATAA | 1.01 |
